Test results published in the supplement of paper PMC10849652.
About 8,800 targets were measured; listed, in parts, are those with a hit and a random draw of the rest. About 0.5% of all pairs of compound and target were hits. Values without a mark were called inactive.

What was measured:
Assay in all cases: log2 fold change, soluble protein after heating vs DMSO (PISA); higher = thermal stabilisation; K562 lysate, 10 uM; active = over 0.2 and 3.5 SD of the protein, either way, in both replicates (recomputed)
lapatinib = compound: CS(=O)(=O)CCNCc1ccc(-c2ccc3ncnc(Nc4ccc(OCc5cccc(F)c5)c(Cl)c4)c3c2)o1 [lapatinib]
In short: (§1)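 Quantification was by TMTpro 16plex LC-MS/MS with equalised channel sums, applied to the supernatant after 21,000xg for 90 min. Samples were crude K562 extract at 1 mg/mL protein in PBS pH 7.4 with 1 mM MgCl2, treated with 10 μM compound for 30 min, heated for 3 min across 48°C-58°C, pooled and brought to 0.5% NP-40 at 4°C. Values are log-two fold changes in thermal stability relative to solvent controls, from duplicates.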

pictilisib = compound: CS(=O)(=O)N1CCN(Cc2cc3nc(-c4cccc5[nH]ncc45)nc(N4CCOCC4)c3s2)CC1 [pictilisib]
In short: as §1

crizotinib = compound: C[C@@H](Oc1cc(-c2cnn(C3CCNCC3)c2)cnc1N)c1c(Cl)ccc(F)c1Cl [crizotinib]
In short: as §1

[1] = compound: C[C@H](C1=CC=C(C=C1)C(=O)NC2=C3C=CNC3=NC=C2)N
In short: as §1

duvelisib = compound: C[C@H](Nc1ncnc2nc[nH]c12)c1cc2cccc(Cl)c2c(=O)n1-c1ccccc1 [duvelisib]
In short: as §1

gandotinib = compound: Cc1cc(Nc2cc(CN3CCOCC3)c3nc(C)c(Cc4ccc(Cl)cc4F)n3n2)n[nH]1 [gandotinib]
In short: as §1

tozasertib = compound: Cc1cc(Nc2cc(N3CCN(C)CC3)nc(Sc3ccc(NC(=O)C4CC4)cc3)n2)n[nH]1 [tozasertib]
In short: as §1

doramapimod = compound: Cc1ccc(-n2nc(C(C)(C)C)cc2NC(=O)Nc2ccc(OCCN3CCOCC3)c3ccccc23)cc1 [doramapimod]
In short: as §1

bafetinib = compound: Cc1ccc(NC(=O)c2ccc(CN3CC[C@H](N(C)C)C3)c(C(F)(F)F)c2)cc1Nc1nccc(-c2cncnc2)n1 [bafetinib]
In short: as §1

[2] = compound: Cc1cccc(CC(=O)N2CCc3c2ccc(-c2cn(C)c4ncnc(N)c24)c3F)n1
In short: as §1

nilotinib = compound: Cc1cn(-c2cc(NC(=O)c3ccc(C)c(Nc4nccc(-c5cccnc5)n4)c3)cc(C(F)(F)F)c2)cn1 [nilotinib]
In short: as §1

[3] = compound: Cc1nc(Nc2n[nH]c3c2CN(C(=O)N[C@H](CN(C)C)c2ccccc2)C3(C)C)c2sccc2n1
In short: as §1

dasatinib = compound: Cc1nc(Nc2ncc(C(=O)Nc3c(C)cccc3Cl)s2)cc(N2CCN(CCO)CC2)n1 [dasatinib]
In short: as §1

[4] = compound: Cc1ncc(-c2ccnc(Nc3ccc(S(C)(=O)=O)cc3)n2)n1C(C)C
In short: as §1

[5] = compound: Cn1cc(-c2ccc3c(c2)CCN3C(=O)Cc2cccc(C(F)(F)F)c2)c2c(N)ncnc21
In short: as §1

quisinostat = compound: Cn1cc(CNCC2CCN(c3ncc(C(=O)NO)cn3)CC2)c2ccccc21 [quisinostat]
In short: as §1

tipifarnib = compound: Cn1cncc1[C@@](N)(c1ccc(Cl)cc1)c1ccc2c(c1)c(-c1cccc(Cl)c1)cc(=O)n2C [tipifarnib]
In short: as §1

[6] = compound: NC(=O)Nc1cc(-c2cccc(F)c2)sc1C(=O)N[C@H]1CCCNC1
In short: as §1

[7] = compound: NC(=O)c1cnc(N[C@@H]2CCCC[C@@H]2N)nc1Nc1cccc(-n2nccn2)c1
In short: as §1

[8] = compound: NC1(c2ccc(-c3nc4ccn5c(=O)[nH]nc5c4cc3-c3ccccc3)cc2)CCC1
In short: as §1

Chain of UniProt P52895 (P52895 whole entry, looked up): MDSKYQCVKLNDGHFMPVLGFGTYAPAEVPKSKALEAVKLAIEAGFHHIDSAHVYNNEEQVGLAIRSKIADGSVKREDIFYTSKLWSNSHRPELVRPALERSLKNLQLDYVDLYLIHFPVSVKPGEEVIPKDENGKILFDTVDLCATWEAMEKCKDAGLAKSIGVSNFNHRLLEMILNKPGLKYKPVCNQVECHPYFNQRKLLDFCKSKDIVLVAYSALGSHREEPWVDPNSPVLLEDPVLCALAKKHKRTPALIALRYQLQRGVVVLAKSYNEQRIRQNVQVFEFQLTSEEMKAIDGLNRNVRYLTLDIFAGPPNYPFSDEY
Chain of UniProt Q9NQW6 (Q9NQW6 whole entry, looked up): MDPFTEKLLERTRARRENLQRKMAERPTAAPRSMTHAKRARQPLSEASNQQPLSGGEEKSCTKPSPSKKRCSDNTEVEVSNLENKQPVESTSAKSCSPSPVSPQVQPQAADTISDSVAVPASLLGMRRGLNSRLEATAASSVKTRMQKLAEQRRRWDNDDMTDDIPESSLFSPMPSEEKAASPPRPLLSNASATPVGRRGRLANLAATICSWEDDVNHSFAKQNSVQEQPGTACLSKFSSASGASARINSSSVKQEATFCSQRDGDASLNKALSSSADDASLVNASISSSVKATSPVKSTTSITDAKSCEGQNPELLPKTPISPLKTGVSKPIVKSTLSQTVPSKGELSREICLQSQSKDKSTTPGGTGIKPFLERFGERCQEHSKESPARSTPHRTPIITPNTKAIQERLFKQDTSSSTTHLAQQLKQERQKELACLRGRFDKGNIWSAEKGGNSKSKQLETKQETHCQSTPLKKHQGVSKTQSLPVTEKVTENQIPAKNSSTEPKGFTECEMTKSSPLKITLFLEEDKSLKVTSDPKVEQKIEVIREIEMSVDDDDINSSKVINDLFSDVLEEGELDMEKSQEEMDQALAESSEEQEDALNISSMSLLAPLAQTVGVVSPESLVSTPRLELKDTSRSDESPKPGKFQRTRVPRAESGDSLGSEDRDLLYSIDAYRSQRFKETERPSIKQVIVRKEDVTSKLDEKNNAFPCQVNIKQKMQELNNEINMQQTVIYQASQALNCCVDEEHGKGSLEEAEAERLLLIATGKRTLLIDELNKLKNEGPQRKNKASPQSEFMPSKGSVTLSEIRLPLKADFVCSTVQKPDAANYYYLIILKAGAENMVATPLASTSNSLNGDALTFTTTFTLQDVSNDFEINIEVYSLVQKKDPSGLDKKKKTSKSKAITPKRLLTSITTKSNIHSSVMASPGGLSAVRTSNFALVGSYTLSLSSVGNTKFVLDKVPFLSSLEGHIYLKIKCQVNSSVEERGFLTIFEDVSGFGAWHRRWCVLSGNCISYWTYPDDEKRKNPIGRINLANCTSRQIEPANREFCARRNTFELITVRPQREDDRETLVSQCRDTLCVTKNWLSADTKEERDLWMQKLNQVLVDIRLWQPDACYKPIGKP
Chain of UniProt O60488 (O60488 whole entry, looked up): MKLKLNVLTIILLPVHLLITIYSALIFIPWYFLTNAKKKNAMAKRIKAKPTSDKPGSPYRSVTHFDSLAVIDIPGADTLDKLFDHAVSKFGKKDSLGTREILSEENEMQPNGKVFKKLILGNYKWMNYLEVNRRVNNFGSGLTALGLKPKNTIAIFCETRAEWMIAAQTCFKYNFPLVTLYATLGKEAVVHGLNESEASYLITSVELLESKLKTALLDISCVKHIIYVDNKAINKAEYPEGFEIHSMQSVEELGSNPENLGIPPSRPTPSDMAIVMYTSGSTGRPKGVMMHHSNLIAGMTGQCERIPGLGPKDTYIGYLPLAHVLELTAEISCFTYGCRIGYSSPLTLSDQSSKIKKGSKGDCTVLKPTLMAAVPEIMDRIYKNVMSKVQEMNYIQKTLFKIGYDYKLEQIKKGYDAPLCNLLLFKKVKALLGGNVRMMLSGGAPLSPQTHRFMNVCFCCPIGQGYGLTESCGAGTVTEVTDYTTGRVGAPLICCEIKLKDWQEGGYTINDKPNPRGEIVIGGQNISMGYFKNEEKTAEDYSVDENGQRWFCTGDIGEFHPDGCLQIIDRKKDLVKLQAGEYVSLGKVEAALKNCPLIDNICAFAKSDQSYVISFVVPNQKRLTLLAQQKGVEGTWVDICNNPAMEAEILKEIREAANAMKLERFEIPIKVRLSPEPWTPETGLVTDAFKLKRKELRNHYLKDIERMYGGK
Chain of UniProt P35611 (P35611 whole entry, looked up): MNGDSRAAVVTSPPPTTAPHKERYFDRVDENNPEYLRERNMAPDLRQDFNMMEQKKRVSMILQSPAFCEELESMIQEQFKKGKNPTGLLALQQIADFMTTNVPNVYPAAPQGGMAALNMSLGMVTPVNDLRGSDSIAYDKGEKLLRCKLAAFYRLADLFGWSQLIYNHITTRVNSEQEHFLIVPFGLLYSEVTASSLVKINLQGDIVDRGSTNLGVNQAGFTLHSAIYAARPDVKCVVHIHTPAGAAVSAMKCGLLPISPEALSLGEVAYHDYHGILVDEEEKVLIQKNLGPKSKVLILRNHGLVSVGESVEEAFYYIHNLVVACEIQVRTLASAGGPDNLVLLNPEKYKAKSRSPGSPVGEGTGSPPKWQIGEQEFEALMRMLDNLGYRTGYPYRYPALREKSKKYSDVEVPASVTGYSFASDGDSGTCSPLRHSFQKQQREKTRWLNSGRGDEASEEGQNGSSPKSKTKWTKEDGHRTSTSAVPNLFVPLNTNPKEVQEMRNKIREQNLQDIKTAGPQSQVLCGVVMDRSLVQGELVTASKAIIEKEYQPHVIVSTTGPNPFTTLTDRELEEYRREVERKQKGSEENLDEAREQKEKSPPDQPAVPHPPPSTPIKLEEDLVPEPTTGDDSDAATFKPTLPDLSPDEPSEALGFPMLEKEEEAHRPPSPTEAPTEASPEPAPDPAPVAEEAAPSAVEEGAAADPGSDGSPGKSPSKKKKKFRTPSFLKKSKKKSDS
Chain of UniProt Q8N2K0 (Q8N2K0 whole entry, looked up): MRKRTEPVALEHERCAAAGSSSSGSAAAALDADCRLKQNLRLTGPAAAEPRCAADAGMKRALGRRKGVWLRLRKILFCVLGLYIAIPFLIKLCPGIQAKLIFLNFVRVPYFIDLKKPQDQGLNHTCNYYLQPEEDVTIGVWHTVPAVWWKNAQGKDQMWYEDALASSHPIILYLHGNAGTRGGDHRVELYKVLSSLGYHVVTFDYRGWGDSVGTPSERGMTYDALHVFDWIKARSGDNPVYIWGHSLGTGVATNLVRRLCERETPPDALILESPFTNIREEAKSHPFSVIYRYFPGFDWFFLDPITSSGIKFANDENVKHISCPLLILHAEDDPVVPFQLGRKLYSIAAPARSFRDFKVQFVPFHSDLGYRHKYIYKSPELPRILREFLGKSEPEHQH
Chain of UniProt P28288 (P28288 whole entry, looked up): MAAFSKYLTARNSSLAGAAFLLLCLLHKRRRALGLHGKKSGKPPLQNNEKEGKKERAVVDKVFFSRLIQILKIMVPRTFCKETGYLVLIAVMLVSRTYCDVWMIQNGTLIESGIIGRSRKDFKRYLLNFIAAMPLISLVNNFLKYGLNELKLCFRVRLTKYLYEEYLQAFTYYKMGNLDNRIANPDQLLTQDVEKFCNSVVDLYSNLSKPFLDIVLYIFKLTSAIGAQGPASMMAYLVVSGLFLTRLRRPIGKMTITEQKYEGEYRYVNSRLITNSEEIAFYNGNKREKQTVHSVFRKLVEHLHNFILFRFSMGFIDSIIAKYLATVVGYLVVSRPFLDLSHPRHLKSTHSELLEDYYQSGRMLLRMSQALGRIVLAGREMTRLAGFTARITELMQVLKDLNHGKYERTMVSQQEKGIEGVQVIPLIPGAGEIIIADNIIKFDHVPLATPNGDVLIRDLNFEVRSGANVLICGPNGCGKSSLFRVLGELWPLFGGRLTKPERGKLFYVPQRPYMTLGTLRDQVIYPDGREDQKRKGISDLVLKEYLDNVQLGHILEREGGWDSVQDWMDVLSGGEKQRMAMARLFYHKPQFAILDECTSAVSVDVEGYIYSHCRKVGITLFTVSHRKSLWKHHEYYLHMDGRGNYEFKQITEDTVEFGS
Chain of UniProt O43182 (O43182 whole entry, looked up): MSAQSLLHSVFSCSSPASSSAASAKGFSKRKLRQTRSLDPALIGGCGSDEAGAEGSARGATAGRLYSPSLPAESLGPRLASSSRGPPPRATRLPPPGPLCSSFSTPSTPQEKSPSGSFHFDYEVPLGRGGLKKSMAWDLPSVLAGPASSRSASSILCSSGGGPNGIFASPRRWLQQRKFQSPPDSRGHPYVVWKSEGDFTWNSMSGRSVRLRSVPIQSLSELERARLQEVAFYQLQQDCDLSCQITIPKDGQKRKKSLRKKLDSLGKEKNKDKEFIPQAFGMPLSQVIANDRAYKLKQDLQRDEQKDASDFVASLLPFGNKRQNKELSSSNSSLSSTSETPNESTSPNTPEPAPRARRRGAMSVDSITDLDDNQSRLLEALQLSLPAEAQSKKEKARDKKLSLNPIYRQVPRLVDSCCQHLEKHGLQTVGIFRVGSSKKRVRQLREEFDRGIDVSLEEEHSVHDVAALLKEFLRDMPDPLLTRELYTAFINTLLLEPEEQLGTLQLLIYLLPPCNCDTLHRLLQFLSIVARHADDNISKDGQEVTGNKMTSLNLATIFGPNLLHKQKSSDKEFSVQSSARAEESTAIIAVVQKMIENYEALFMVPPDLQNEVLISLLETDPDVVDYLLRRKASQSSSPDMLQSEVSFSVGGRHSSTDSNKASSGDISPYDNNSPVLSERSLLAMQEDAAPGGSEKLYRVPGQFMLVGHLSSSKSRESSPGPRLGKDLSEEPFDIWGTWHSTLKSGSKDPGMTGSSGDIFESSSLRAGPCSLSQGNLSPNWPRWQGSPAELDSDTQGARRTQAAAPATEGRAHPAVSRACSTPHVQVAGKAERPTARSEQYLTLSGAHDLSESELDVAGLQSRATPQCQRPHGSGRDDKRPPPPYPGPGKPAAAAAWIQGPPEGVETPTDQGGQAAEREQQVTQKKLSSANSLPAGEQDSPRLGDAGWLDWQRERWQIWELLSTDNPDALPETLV

Row | Target | log2 fold change (lapatinib) | log2 fold change (pictilisib) | log2 fold change (crizotinib) | log2 fold change [1] | log2 fold change (duvelisib) | log2 fold change (gandotinib) | log2 fold change (tozasertib) | log2 fold change (doramapimod) | log2 fold change (bafetinib) | log2 fold change [2] | log2 fold change (nilotinib) | log2 fold change [3] | log2 fold change (dasatinib) | log2 fold change [4] | log2 fold change [5] | log2 fold change (quisinostat) | log2 fold change (tipifarnib) | log2 fold change [6] | log2 fold change [7] | log2 fold change [8]
1 | ANKRD52 (UniProt Q8NB46) | -0.133 | -0.036 | -0.11 | -0.004 | 0.01 | 0.012 | 0 | 0.001 | -0.071 | 0.034 | 0.041 | 0.003 | -0.048 | -0.026 | -0.045 | -0.037 | -0.017 | 0.005 | -0.056 | -0.028
2 | ANLN (UniProt Q9NQW6) | -0.007 | 0.004 | -0.02 | -0.037 | -0.02 | 0.024 | 0.052 | 0.01 | -0.038 | 0.028 | -0.023 | 0.047 | -0.009 | -0.018 | 0.04 | -0.072 | -0.041 | 0.006 | -0.013 | 0.015
3 | ARHGAP6 (UniProt O43182) | 0.006 | 0.012 | -0.038 | 0.106 | 0.001 | -0.097 | 0.004 | -0.003 | -0.055 | -0.022 | -0.003 | -0.014 | -0.102 | 0 | 0.052 | -0.019 | 0.02 | 0.034 | -0.025 | -0.039
4 | AKR1C2 (UniProt P52895) | -0.012 | -0.022 | -0.059 | -0.201 | 0.049 | 0.276 (active) | 0.014 | -0.011 | 0.108 | 0.18 | 0.02 | -0.031 | -0.006 | -0.009 | -0.045 | -0.043 | 0 | 0.019 | -0.039 | -0.034
5 | ADD1 isoform 3 (UniProt P35611) | -0.017 | 0.003 | 0.014 | -0.011 | 0.014 | -0.001 | -0.002 | 0.002 | 0.002 | -0.019 | 0.027 | -0.005 | 0.007 | -0.017 | -0.012 | -0.016 | 0.019 | 0.007 | -0.015 | 0.011
6 | ABCD3 (UniProt P28288) | 0.179 | -0.019 | -0.063 | 0.014 | 0.019 | 0.079 | 0.098 | -0.002 | 0.027 | -0.006 | 0.019 | 0.093 | -0.063 | -0.184 | 0.031 | 0.074 | -0.025 | 0.016 | -0.054 | 0.087
7 | ACSL4 (UniProt O60488) | 0.008 | 0.028 | -0.042 | -0.016 | 0.026 | -0.065 | 0.002 | 0.025 | -0.093 | -0.003 | -0.011 | 0.008 | 0.004 | 0.018 | 0.02 | -0.018 | -0.051 | 0.029 | -0.032 | -0.074
8 | ABHD12 isoform 2 (UniProt Q8N2K0) | -0.006 | -0.069 | -0.04 | 0.078 | -0.057 | -0.095 | 0.06 | 0.04 | 0.062 | -0.063 | 0.005 | -0.004 | 0.028 | 0.058 | -0.068 | 0.044 | -0.077 | -0.025 | -0.02 | 0.019
